Assay outcomes from PubChem BioAssay.
KDM5B inhibitor – Primary screen for KDM5B Histone Demethylases FDH-coupled qHTS. Lysine-specific demethylase 5B (Homo sapiens), Q9UGL1. KDM5B demethylase, FDH-coupled NADH fluorescence (FDH is formaldehyde dehydrogenase). Potency, µM (top dose mostly 57.7 µM), most hits filed as inhibitors. 220,000 compounds, 2.6% hits. AID 1347165, 2019; active = well fitted inhibition curve with a large enough effect; also: 0% is about no effect; nearly all actives have a fitted effect of over 70% in size
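KDM5BΔAP (200 nM final) in 50 mM HEPES pH 7.5, 0.01% Tween-20 was preincubated 10 min at RT with compound over a concentration range. Substrate mix (H3K4me3 12.5 µM, α-KG 25 µM, Fe²⁺, ascorbate, NAD⁺, FDH) was added, and NADH fluorescence change over 30 min gave dose-response curves.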
Starred values were filed as active, the others as inactive; i = inactive. The full list was thinned out, with hits kept by preference. Potency is read from the fitted curve at half-maximal effect.

SMILES	KDM5B inhibitor
Cc1noc(C)c1-c1cc2cc(CN(C)C)oc2c(NCC(C)C)n1	i
Cc1csc(NC(=O)CCNC(=O)c2ccoc2)n1	i
CCCCOc1ccc(-c2nc(C3CC(=O)N(c4ccc(F)cc4)C3)no2)cc1 (centres undefined)	32µM*
Cc1c(CN2CCCC(CNC(=O)c3cccc4ccccc34)C2)[nH]c2ccccc12 (centres undefined)	i
COc1cccc(OC)c1C(=O)Nc1cccc(-c2cn3ccsc3n2)c1	i
CN=c1scc(C)n1/N=C/c1ccc(C#N)cc1	i
CSCC(=O)N[C@H]1CCN2C(=O)N(c3ccc(C(C)C)cc3)C(=O)[C@@H]2C1	i
CCOc1ccc(-c2ccnc(NC[C@@H]3CCCO3)n2)cc1C(=O)O	22µM*
COCc1ccc2c(c1)c(OC(C)(C)C(=O)NCC1CC1)nn2Cc1ccccc1	32µM*
COCc1nc2nc(-c3ccccc3)c(-c3ccccc3O)cc2n1C	i
CCN1CCN(c2oc(COc3ccccc3F)nc2C#N)CC1	i
c1ccc(-c2ccnc(NCC(c3ccncc3)N3CCOCC3)n2)nc1 (centres undefined)	i
O=C(O)c1cccc2c1C(=O)C(CC1CCCO1)N2 (centres undefined)	i
C=CCOc1ccc(NC(=O)CC)cc1	i
Cc1ccc(NC(=O)N2CCc3c(c4ccccc4n3CC3CC3)C2)cc1	22µM*
Cc1nc(CNC(=O)c2cn[nH]c2-c2ccccc2)cc(=O)[nH]1	i
CCOc1cc(-c2nccn2CCNc2cccnc2)ccc1O	i
O=C(c1ccncc1)N1CCC(N2CC3CC(C2)[C@H]2CCCC(=O)N2C3)CC1 (some centres undefined)	18µM*
CC(=O)c1cccc(NC(=O)c2cccc3ncccc23)c1	i
Cc1nc2ccc(C(=O)NCC3CN(Cc4ccccc4)CCO3)cc2nc1C (centres undefined)	i
Cc1ccccc1CCNC(=O)c1ccc2c(c1)CCCC2	i
CN1CCOc2c(C(=O)NCCC(N)=O)cc(-c3ccccc3O)cc21	32µM*
Cc1ccc(C#N)c(N2CCCC(c3n[nH]c(=O)n3-c3ccccc3)C2)n1 (centres undefined)	32µM*
CCOc1ccc(C(C)NC(=O)c2cc(C)ccc2C)cc1OCC (centres undefined)	i
O=C(O)C[C@@H]1CCN(C(=O)C2CCC2)C[C@@H]1CCN1CCN(c2ccc(F)cc2)CC1	i
SMILES	KDM5B inhibitor
O=C(C1COc2cc(S(=O)(=O)NCCc3ccc(Cl)cc3)ccc2O1)N1CCCCC1 (centres undefined)	i
Cc1ccccc1CC(=O)NCc1nnc2cc(-c3nc(C4CC4)no3)ccn12	28µM*
COc1ccc(-c2ccc3c(n2)c(=O)ncn3Cc2ccccc2)cn1	i
O=C(N[C@@H]1CCOC[C@H]1OCCO)c1cccc(-c2ccco2)c1	28µM*
COc1ccc(CN2CCC[C@H]2c2nc(-c3cncnc3N)no2)cc1	i
CCc1nc(CC(=O)Nc2ccc(C)cc2)sc1C	i
CC(C)c1ccc(OCC(=O)NOCc2ccccc2)cc1	i
COc1cccc(COC(=O)c2nn(Cc3ccccc3)c(=O)c3ccccc23)c1	i
CN(C)CC(NS(=O)(=O)c1ccccc1F)c1ccccc1 (centres undefined)	i
Cc1ccc(NC(=O)c2nn(-c3ccccc3)c(=O)c3ccccc23)c(O)c1	i
Cc1cc(Nc2ccc(F)cc2C)n2nc(-c3ccco3)nc2n1	i
CN(C)CCCN(C(=O)c1cccc(C(F)(F)F)c1)c1nc2ccc(F)cc2s1	i
COc1ccccc1C(=O)N1CCC2(CC1)CN(c1ncccn1)CC2CO (centres undefined)	25µM*
Cc1ccc(CCNC(=O)c2cc3c(=O)[nH]c(C)cn3n2)cc1	i
O=C(CNC(=O)c1cc(-c2cccs2)nc2ccccc12)NC1CC1	i
Cc1ccc(/C=N/Nc2ccc(S(N)(=O)=O)cc2[N+](=O)[O-])s1	i
Cc1cccc(C)c1NC(=O)c1cc2cc(Br)ccc2oc1=O	i
CC(C)(C)C(=O)NCCCC(=O)NCC1CC1	i
O=C(Nc1cccnc1)c1ccc(F)c(S(=O)(=O)N2CCOCC2)c1	i
CCNC(=O)c1ccc(CSc2nc3ccncc3n2Cc2ccc(F)cc2)cc1	i
CCOc1cccc(C(=O)Nc2cccc(C(F)(F)C(F)(F)OC(F)(F)C(F)(F)C(F)(F)OC(F)(F)F)c2)c1	i
O=C1NCCCCCN(C(=O)c2ccsc2)[C@@H]2C[C@@H](C(=O)N3CCc4ccccc4C3)C[C@H]12	i
CCn1ccnc1CN(C)C(=O)c1cc(-c2cnc(N)nc2)nc2c(C)cccc12	28µM*
O=C(NCc1noc(Cc2cccs2)n1)[C@H]1CCC[C@@H](O)C1	i
